Consider six compounds from PubChem BioAssay (NCATS).

For assay [1], the target named is Lysosomal acid glucosylceramidase (Homo sapiens) (UniProt P04062). The assay is described as follows: Glucocerebrosidase-p2 (AID 348; in the data active = potency below about 10 µM; also: potency is read from the fitted curve at half-maximal effect). The conditions noted are these: purified GBA, blue fluorogenic substrate, 40 min. The procedure, abridged: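 Compounds titrated from 0.6 nM upwards against 0.2 nM enzyme in pH 5.9 citric acid/KH2PO4, taurocholate, tween-20; blue fluorogenic substrate 80 uM, 40 min room temperature, stopped and read Ex 365/Em 440 for AC50.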
Chain of Lysosomal acid glucosylceramidase (Homo sapiens) (P04062 whole entry, looked up): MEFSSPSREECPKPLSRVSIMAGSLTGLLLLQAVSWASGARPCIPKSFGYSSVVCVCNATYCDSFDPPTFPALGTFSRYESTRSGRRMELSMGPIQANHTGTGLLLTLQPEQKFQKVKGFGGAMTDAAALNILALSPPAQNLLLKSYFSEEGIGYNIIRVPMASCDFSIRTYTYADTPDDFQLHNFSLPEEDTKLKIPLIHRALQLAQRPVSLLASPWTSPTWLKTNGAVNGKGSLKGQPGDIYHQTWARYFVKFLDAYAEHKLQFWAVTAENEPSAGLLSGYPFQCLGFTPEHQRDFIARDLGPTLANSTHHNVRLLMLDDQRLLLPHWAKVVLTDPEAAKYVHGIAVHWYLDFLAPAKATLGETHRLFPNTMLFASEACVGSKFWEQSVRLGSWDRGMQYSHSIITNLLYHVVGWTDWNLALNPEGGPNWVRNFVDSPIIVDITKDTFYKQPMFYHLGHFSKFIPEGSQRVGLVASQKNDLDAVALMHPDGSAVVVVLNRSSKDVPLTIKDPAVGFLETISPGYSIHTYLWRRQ

Assay [2] is described as follows: AP1 Signaling Pathway (AID 357).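 Also: ME-180 reporter cells stimulated with EGF at its EC50 level; % is scaled to controls: 0 for no effect and ±100 for the full control effect.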 Particulars: ME-180 AP-1-bla reporter, EGF-induced, beta-lactamase ratio, 5 h; at 7.69 µM (top of the series) unless noted. In short, it runs like this:
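A ratiometric CCF4 readout (405 nm excitation; 460 and 530 nm emission) quantified AP-1-driven beta-lactamase in ME-180 cells after 5 h with compound and EC50 EGF; AC50 values were derived for activators and inhibitors.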

Assay [3] addresses Cytochrome P450 1A2 (Homo sapiens) (UniProt P05177). The assay is described as follows: p450-cyp1a2 (AID 410; calls by dose curve; also: potency is read from the fitted curve at half-maximal effect;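 as to activity change, negative = inhibition: -100% = full effect of reference inhibitor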). The conditions noted are these: recombinant CYP1A2, luciferin-ME demethylation, luminescence; series mostly up to 57 µM. In short, it runs like this: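 Luminescent readout of luciferin formed from Luciferin-ME by human CYP1A2; data normalized against complete inhibition by 57 uM furafylline. Enzyme 20nM, substrate 100uM at Km, 100mM KPO4 buffer, 60 min reaction at room temperature.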

Assay [4] can be described thus: Stat Signaling Pathway (AID 446).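 Also: ME-180 cervical cancer cells given 40 pM IL-6 alongside compound; SIE-controlled beta-lactamase reporter measured as 460/530 nm FRET emission ratio; % is scaled to controls: 0 for no effect and ±100 for the full control effect.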 Particulars: ME-180 SIE beta-lactamase reporter, IL-6 stimulated, 5 h; at 7.69 µM (top of the series) unless noted. In short, it runs like this: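 Screening format detects activators and inhibitors alike: ME-180 SIE-bla cells stimulated at 40 pM IL-6 for 5 hrs with compound, then dual-emission beta-lactamase read at 405 nm excitation.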

Assay [5] has as its target Glucocorticoid receptor (Homo sapiens) (UniProt P04150). Description: GR-EFC Redistribution (AID 451; calls by dose curve; also: potency is read from the fitted curve at half-maximal effect). Particulars: CHO-K1 GR-EFC translocation, beta-gal luminescence, 2 h. The procedure, abridged: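 Translocation of GR-ED fusion to nuclear EA restores b-gal, read by luminescence after 1 h room-temperature detection. Engineered CHO-K1 biosensor cells, 1,000/well, exposed 2 h at 37 C to titrations up to 46 uM final.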

Assay [6] has as its target Mitogen-activated protein kinase 10 (Mus musculus) (UniProt Q61831). The assay is described as follows: JNK3 AlphaScreen Assay (AID 530).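 Also: kinase came from lysate of stimulated human HepG2 cells; signal reports phosphorylation of biotinylated GST-cJun 1-79 at Ser73 with 10 µM ATP; % is scaled to controls: 0 for no effect and ±100 for the full control effect.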 Particulars: JNK3 lysate, c-Jun phosphorylation; series mostly up to 57.1 µM. In short, it runs like this: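 Compound titrations were preincubated 15 minutes at room temperature with substrate, antibody and pre-activated JNK3-containing HepG2 lysate. Reactions were started with 10 uM ATP and stopped with EDTA-containing bead buffer for AlphaScreen detection.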
(Alpha assays give light when donor and acceptor beads are brought close together.)

For assay [7], the target named is 3',5'-cyclic-AMP phosphodiesterase 4B (Homo sapiens) (UniProt Q07343). The assay is described as follows: qHTS Assay for Inhibitors of PDE-IV (AID 607; active = well fitted activation curve with a large enough effect in the main read-out, with a control signal flat, not every such curve was filed as active; also: % of control where 0% means no effect). The conditions noted are these: HEK293 ACTOne CNG channel cells, membrane potential fluorescence; series mostly up to 22.9 µM. In short, it runs like this: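 The readout is membrane depolarisation from a cAMP-sensing CNG channel, detected with a potential dye at ex 535/em 590. Cells were HEK293-derived (endogenous PDE-IV) at 1000 cells/well, titrated up to 22.9 uM final.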
Chain of 3',5'-cyclic-AMP phosphodiesterase 4B (Homo sapiens) (Q07343 whole entry, looked up): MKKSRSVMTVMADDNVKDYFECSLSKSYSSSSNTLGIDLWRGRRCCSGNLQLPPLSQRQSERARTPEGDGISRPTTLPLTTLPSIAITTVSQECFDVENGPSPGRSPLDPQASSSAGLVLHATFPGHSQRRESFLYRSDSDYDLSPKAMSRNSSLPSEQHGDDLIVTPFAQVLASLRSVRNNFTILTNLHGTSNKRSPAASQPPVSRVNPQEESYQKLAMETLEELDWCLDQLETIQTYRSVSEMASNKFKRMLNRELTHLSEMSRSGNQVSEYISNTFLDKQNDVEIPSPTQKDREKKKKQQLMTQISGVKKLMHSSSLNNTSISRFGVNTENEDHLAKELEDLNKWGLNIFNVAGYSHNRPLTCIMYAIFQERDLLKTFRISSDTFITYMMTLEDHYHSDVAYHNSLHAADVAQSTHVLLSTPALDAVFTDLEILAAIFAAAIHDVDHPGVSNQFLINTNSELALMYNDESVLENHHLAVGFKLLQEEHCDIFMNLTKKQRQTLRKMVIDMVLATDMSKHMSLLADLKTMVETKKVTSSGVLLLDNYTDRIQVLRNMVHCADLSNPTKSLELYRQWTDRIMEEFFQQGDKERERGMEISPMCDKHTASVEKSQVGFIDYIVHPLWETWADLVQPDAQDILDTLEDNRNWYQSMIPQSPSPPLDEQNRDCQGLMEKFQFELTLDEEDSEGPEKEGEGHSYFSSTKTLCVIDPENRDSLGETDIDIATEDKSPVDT

Assay [8] is described as follows: qHTS Assay for Lipid Storage Modulators (AID 1519; calls by dose curve). The conditions noted are these: Drosophila S3 cells, BODIPY lipid droplet/cell ratio, laser cytometry, cells loaded with oleic acid; for activity change, negative = inhibition: at 57.5 µM (top of the series). In short, it runs like this: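 Cells seeded at 5,000 per well were treated with compounds over a concentration series and loaded with oleic acid (400 uM, as added). Lipid droplet fluorescence (488 nm excitation, 500-530 nm channel) was read by laser-scanning cytometry and normalized to 20 uM Triacsin C.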
A general note: qHTS replaces the single test concentration by a dilution series.

A short description of assay [9]: Primary qHTS for small molecule stabilizers of the endoplasmic reticulum resident proteome: Secreted ER Calcium Modulated Protein (SERCaMP) assay (AID 1508630; active = well fitted curve in the direction sought with a large enough effect; an effect the other way counts as inactive or inconclusive; also: % is scaled to controls: 0 for no effect and ±100 for the full control effect). Particulars: SH-SY5Y GLuc-SERCaMP (Gaussia luciferase released on ER calcium loss) secretion, thapsigargin, luminescence; series mostly up to 38.4 µM. The procedure, abridged: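 GLuc-SERCaMP-expressing SH-SY5Y cells, pretreated 16 h with compound, are challenged with thapsigargin to empty ER calcium stores; after 4 h, coelenterazine is added directly to the medium and luminescence is imaged.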

In assay [10] the target is Glucocorticoid receptor (Homo sapiens) (UniProt P04150). Description: GR-GFP Redistribution (AID 450;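 active = compounds whose dose series gives a full or clear partial fitted curve of increased nuclear translocation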; also: potency is read from the fitted curve at half-maximal effect). The conditions noted are these: U2OS GR-GFP nuclear translocation, laser cytometry, 2 h.
Chain of Glucocorticoid receptor (Homo sapiens) (P04150 whole entry, looked up, the tested form may be a part): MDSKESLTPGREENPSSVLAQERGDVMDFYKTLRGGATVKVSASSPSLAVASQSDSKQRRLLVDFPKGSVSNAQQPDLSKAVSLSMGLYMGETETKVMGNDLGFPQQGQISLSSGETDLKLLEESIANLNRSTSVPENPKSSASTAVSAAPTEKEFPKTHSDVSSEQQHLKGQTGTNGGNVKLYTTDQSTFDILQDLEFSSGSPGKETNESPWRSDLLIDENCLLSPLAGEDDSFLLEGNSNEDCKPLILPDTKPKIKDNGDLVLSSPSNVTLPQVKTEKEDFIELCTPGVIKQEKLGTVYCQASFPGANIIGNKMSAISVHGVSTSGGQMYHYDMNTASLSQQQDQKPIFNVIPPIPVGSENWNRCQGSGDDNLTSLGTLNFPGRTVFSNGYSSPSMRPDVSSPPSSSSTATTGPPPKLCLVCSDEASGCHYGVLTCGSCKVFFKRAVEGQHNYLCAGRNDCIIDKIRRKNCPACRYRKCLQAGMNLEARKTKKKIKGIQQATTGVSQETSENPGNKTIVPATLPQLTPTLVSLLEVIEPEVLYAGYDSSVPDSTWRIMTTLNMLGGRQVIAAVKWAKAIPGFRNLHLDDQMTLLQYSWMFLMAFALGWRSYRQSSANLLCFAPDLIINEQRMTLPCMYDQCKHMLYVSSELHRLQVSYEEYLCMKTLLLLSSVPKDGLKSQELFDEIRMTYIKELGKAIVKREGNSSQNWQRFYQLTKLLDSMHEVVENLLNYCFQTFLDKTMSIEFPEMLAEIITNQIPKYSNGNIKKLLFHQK
Assay [11] has as its target Cytochrome P450 2D6 (Homo sapiens) (UniProt P10635). The assay is described as follows: qHTS Assay for Inhibitors and Substrates of Cytochrome P450 2D6 (AID 891; active = well fitted curve in the direction sought with a large enough effect; an effect the other way counts as inactive or inconclusive; also: potency is read from the fitted curve at half-maximal effect; nearly all actives have a fitted effect of over 60% in size). Particulars: recombinant CYP2D6, luciferin-ME EGE luminescence; series mostly up to 57.1 µM. In short, it runs like this:
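Human CYP2D6 (5 nM) with 30 uM Luciferin-ME EGE (at Km) in 100 mM KPO4, compound preincubated 10 min, then NADPH regeneration system for 60 min at room temperature. Luciferin read by luminescence; normalized to 1.43 uM quinidine.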

Assay [12] in a line: qHTS Assay for Identification of Small Molecule Agonists for Hypoxia Response Element Signaling Pathway (AID 914; active = well fitted activation curve with a large enough effect in the signal ratio, with a control signal flat, not every such curve was filed as active; the % refers to the signal ratio; also: % of control where 0% means no effect). Particulars: ME-180 (cervical carcinoma) HRE-bla reporter, beta-lactamase ratio, CoCl2, 17 h; activation: stronger effect = higher value. The procedure, abridged:
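Cells were plated overnight, pin-dosed with compound in a titration series, co-stimulated with EC50 CoCl2 and incubated 17 hours at 37 degrees Celsius. CCF4 substrate was then loaded, and AC50 values came from the 460nm/530nm ratio.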

A short description of assay [13]: Confirmation and Secondary Assay for Modulators of Hemoglobin Beta Chain Splicing at IVS2 705 locus (AID 930; active = well fitted curve in the direction sought with a large enough effect; an effect the other way counts as inactive or inconclusive;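 also: HeLa cells stably expressing the EGFP-705 splicing reporter; % of control where 0% means no effect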). Particulars: HeLa EGFP-705 splicing reporter, GFP fluorescence, 48 h; series mostly up to 38.3 µM. In short, it runs like this: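 Splice-correction reporter: EGFP cDNA split by beta-globin intron 2 bearing the 705 mutation, stably in HeLa. Compound incubation 2 days, 37C; fluorescent objects 5-250 µm summed per well.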

The target of assay [14] is Ubiquitin carboxyl-terminal hydrolase 1 (Homo sapiens) (UniProt O94782). The assay is described as follows: Inhibitors of USP1/UAF1: Pilot qHTS (AID 504865; active = well fitted curve in the direction sought with a large enough effect; an effect the other way counts as inactive or inconclusive;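 also: rhodamine fluorescence freed from ubiquitin-rhodamine substrate followed over time; top concentration of the series differs between compounds; % is scaled to controls: 0 for no effect and ±100 for the full control effect; nearly all actives have a fitted effect of over 35% in size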). The conditions noted are these: purified USP1/UAF1, Ub-rhodamine cleavage fluorescence; series mostly up to 54.9 µM. The procedure, abridged: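 Deubiquitinase activity followed as kinetic rhodamine fluorescence release from 150 nM Ub-Rho. 1 nM USP1/UAF1 with compound, after 15 min room-temperature preincubation, in HEPES pH 7.8 buffer containing TCEP, EDTA, BSA and Tween-20.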
Chain of Ubiquitin carboxyl-terminal hydrolase 1 (Homo sapiens) (O94782 whole entry, looked up): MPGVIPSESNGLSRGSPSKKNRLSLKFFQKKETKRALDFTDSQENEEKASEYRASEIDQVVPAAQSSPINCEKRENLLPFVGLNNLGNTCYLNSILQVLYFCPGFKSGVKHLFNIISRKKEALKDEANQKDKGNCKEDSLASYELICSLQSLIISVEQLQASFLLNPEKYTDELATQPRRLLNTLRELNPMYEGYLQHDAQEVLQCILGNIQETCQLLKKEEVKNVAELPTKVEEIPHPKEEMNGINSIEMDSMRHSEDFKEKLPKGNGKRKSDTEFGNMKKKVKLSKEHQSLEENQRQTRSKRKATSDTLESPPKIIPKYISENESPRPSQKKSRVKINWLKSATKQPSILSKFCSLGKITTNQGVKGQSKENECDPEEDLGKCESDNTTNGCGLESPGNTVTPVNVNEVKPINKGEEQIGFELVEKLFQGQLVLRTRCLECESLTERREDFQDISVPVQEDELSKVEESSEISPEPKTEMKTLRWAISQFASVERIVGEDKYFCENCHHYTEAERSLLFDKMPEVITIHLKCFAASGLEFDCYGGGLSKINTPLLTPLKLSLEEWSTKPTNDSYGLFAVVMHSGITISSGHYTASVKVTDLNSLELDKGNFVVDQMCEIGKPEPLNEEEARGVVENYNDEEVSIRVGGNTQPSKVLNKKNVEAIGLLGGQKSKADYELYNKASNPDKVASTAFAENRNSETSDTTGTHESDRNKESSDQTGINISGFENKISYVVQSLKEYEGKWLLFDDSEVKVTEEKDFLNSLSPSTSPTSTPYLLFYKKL

Assay [15] concerns the target Cytochrome P450 2C9 (Homo sapiens) (UniProt P11712). The assay is described as follows: qHTS Assay for Inhibitors and Substrates of Cytochrome P450 2C9 (AID 883; active = well fitted curve in the direction sought with a large enough effect; an effect the other way counts as inactive or inconclusive; also: nearly all actives have a fitted effect of over 60% in size; also: potency is read from the fitted curve at half-maximal effect). Particulars: recombinant CYP2C9, luciferin-H luminescence, 60 min; series mostly up to 57.1 µM. In short, it runs like this: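 Luminescent read-out of deoxyluciferin hydroxylation, normalized to 57uM sulphaphenazole (AC100). Reaction: 10nM enzyme, 100uM Luciferin-H (equal to KM), 25mM KPO4, 10 min compound preincubation, then 60 min with NADPH regeneration, both at 37C.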

Assay [16] has as its target Cytochrome P450 3A4 (Homo sapiens) (UniProt P08684). Description: qHTS Assay for Activators of Cytochrome P450 3A4 (AID 885; active = well fitted curve in the direction sought with a large enough effect; an effect the other way counts as inactive or inconclusive; also: nearly all actives have a fitted effect of over 65% in size). Particulars: recombinant CYP3A4, Luciferin-PPXE luminescence, 60 min; series mostly up to 57.1 µM. The procedure, abridged: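 Steps: enzyme/substrate mix dispensed; compound added, 10 min RT; NADPH regeneration solution added, 60 min RT; luciferin detection buffer stops reaction; 20 min later luminescence measured.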

Setting [17] is: measured here: cell count channel max response.
The mark [18] stands for this setting: measured here: lipid channel max response.

Each structure is given as a SMILES string. Inconclusive results are not listed. Active and inactive are the calls of the source. Unless noted, calls follow the shape of the dose curve; as a rule, active = well fitted curve in either direction with a large enough effect (not every such curve was filed as active); inconclusive = small, poorly fitted or top-dose-only effect, or another doubt; inactive = flat fitted curve, though single readings scatter. Where only a bound is given, the exact number is not on record here.

Chain of Cytochrome P450 1A2 (Homo sapiens) (P05177 whole entry, looked up): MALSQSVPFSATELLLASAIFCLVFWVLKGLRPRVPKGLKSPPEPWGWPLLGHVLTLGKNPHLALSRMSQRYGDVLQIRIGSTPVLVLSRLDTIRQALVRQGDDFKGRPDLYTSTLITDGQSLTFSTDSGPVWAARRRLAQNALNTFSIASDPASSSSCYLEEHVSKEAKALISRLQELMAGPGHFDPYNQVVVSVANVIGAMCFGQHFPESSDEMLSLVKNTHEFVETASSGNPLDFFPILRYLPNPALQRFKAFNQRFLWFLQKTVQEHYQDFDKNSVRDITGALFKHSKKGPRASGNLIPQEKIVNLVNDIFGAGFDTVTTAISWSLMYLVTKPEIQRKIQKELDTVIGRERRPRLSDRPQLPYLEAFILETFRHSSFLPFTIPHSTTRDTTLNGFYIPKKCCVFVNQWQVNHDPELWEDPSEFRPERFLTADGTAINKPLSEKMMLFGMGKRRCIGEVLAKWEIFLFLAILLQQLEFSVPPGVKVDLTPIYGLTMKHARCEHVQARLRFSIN
Chain of Cytochrome P450 2C9 (Homo sapiens) (P11712 whole entry, looked up): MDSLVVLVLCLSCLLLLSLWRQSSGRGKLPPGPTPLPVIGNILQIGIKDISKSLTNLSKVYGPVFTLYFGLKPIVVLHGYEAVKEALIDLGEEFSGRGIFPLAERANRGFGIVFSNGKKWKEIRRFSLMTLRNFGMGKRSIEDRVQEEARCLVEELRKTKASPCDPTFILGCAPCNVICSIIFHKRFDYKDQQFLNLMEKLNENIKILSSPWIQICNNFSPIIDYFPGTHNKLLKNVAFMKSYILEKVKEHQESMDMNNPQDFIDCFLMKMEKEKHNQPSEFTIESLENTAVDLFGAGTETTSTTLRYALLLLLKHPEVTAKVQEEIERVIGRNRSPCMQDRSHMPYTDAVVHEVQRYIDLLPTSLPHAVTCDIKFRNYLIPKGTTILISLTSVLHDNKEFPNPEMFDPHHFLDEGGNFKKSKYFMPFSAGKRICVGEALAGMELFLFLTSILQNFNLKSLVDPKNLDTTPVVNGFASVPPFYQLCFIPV
Chain of Cytochrome P450 2D6 (Homo sapiens) (P10635 whole entry, looked up): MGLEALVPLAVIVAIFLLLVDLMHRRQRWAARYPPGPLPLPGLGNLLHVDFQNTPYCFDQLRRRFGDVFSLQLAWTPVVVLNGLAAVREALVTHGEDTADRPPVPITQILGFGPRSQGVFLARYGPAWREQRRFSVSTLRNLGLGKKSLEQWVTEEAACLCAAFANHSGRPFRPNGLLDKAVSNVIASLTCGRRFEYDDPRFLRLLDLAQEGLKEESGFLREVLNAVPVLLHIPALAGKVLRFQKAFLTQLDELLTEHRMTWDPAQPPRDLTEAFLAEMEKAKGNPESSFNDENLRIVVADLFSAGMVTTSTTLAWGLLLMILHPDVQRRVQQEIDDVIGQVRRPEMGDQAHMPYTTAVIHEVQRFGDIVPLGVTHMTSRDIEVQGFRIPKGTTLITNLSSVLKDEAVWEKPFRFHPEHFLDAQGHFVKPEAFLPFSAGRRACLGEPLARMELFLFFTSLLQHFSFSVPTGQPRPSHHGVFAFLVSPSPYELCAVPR
Chain of Cytochrome P450 3A4 (Homo sapiens) (P08684 whole entry, looked up): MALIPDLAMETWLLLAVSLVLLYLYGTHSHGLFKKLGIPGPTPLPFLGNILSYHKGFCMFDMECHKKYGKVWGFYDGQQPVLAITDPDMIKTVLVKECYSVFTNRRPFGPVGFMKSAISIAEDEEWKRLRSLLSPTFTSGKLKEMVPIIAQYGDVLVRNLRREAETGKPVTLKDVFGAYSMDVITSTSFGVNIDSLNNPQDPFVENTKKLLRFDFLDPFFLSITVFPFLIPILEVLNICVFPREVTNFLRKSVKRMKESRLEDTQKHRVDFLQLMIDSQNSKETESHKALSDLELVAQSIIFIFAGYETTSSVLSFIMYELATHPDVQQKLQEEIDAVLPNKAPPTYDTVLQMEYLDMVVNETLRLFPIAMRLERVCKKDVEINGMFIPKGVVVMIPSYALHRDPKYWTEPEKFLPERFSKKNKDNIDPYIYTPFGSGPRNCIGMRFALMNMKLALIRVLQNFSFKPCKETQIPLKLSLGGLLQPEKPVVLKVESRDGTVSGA

Turning to `COC(=O)N1CCC2(CC1)CN(c1ccncc1)C2`, the figures for the Potency in [1] and in assay [5] were > 11.4 µM (inactive) and > 46 µM (inactive), respectively. For the same compound, the activity change, negative = inhibition is 1.61% (inactive) in assay [2] and 3.84% (inactive) in assay [8]. Besides, the Potency entry in assay [3], in [6] and in assay [7] was “inactive” each time. Moreover, in assay [4], the activity, negative = inhibition is -7.68% (inactive). Further, the max response in assay [8] (setting [17]) turned out to be 7.79%; in assay [8] (setting [18]), 12.9%. In [9], the result was inactive.
On to `Cn1cccc1C(=O)N1CCC2(CC1)CN(c1ccncc1)C2`, for which the results for the Potency in [1] and in assay [5] were > 11.4 µM (inactive) and > 46 µM (inactive), respectively. The results for the activity change, negative = inhibition in [2] and in assay [8] were -6.05% (inactive) and 2.57% (inactive), respectively. Moreover, the Potency entry in assay [3], in [6] and in assay [7] was “inactive” throughout. For the same compound, the activity, negative = inhibition in assay [4] is -3.69% (inactive). In addition, the max response in assay [8] (setting [17]) came to 0.464%; in assay [8] (setting [18]), 4.51%. The outcome in assay [9] was inactive.
For `COc1ccccc1-c1nc(NCCNC(C)=O)c2ccccc2n1`, the Potency in assay [1] was > 11.4 µM (inactive); in assay [3], 15.8 µM (active); in assay [10], > 46 µM (inactive); in assay [5] it was > 46 µM (inactive); in assay [11], 6.31 µM (active). The values for the activity change, negative = inhibition in [2] and in assay [8] were -11.3% (inactive) and 5.2% (inactive), respectively. The activity, negative = inhibition in assay [4] was 5.28% (inactive). In addition, the Potency result in assay [6], in assay [7] and in [14] was “inactive” each time. The activation in assay [12] was -0.258% (inactive). Moreover, the compound was called inactive in assay [13] and in assay [9]. Also, the max response is 8.82% in assay [8] (setting [17]) and 14.5% in assay [8] (setting [18]).
As for `O=C(c1ccncc1)N1CCC2(CCCN(C(c3ccccc3)c3ccccc3)C2)CC1`, the Potency in assay [1] was > 11.4 µM (inactive); in [3], 0.2 µM (active); in assay [5], > 46 µM (inactive); in assay [15], 5.01 µM (active); in assay [11] it was 0.0398 µM (active). Also, the activity change, negative = inhibition in assay [2] was 22.9% (inactive); in [8], 2.92% (inactive). Besides, in [4], the activity, negative = inhibition is 11.1% (inactive). In addition, the Potency entry in [6], in assay [7] and in assay [16] was “inactive” each time. The max response worked out at 12.6% in [8] (setting [17]) and 17.9% in assay [8] (setting [18]). Moreover, the outcome in [9] was inactive.
With `COc1ccccc1CN1CCC2(CC1)CCN(C(=O)c1ccco1)CC2`, the Potency was > 11.4 µM (inactive) in assay [1] and > 46 µM (inactive) in assay [5]. In addition, the results for the activity change, negative = inhibition in assay [2] and in assay [8] were -17.3% (inactive) and 3.05% (inactive), respectively. The Potency entry in assay [3], in [6] and in assay [7] was “inactive” throughout. Further, the activity, negative = inhibition in assay [4] was -4.26% (inactive). Further, the results for the max response in assay [8] (setting [17]) and in assay [8] (setting [18]) were 1.79% and 7.5%, respectively. Further, the outcome in assay [9] was inactive.
Take `Cc1noc(C)c1C(=O)N1CCC2(CCN(Cc3ccccc3)CC2)CC1`: the Potency in assay [1] was > 11.4 µM (inactive); in assay [5], > 46 µM (inactive). Moreover, the activity change, negative = inhibition in assay [2] is 6.02% (inactive); in assay [8], 0.801% (inactive). The Potency result in assay [3], in assay [6], in [7] and in assay [15] was “inactive” throughout. For the same compound, the activity, negative = inhibition in [4] was 1% (inactive). The activation in [12] was -10.3% (inactive). Further, the figures for the max response in assay [8] (setting [17]) and in assay [8] (setting [18]) were 19.5% and 22%, respectively. Moreover, the outcome in assay [9] was inactive.
